The source of these data is article PMC7862700, “An all-to-all approach to the identification of sequence-specific readers for epigenetic DNA modifications on cytosine”.

Holding throughout (test): DAPPL (digital affinity profiling via proximity ligation, sequencing); 10 mM Tris-HCl pH 7.5, 50 mM NaCl, 1 mM DTT, 4% glycerol, room temperature, 30 min; GST-TFs on glutathione beads, 16-mer random dsDNA library, 0.1% formaldehyde crosslink after washing; high values mean tight binding
One assay addresses T1, FEV (Homo sapiens, UniProt Q99581 1-238).
T1 sequence: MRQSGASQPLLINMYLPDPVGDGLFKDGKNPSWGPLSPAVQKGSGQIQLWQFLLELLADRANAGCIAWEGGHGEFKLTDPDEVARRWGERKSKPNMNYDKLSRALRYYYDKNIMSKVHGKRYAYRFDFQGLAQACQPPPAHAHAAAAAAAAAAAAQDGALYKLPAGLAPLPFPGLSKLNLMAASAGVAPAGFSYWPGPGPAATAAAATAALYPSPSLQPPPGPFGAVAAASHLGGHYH
As to conditions: protein: recombinant; tags: N-terminal GST; dsDNA, one strand shown. In outline:
(§1)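 Yeast served to express human transcription factors as GST fusions, which were then captured on glutathione beads and labelled with DNA barcodes. Pooled with a tag-only sample, they were incubated with 200 nmole of a 16-mer random double-stranded DNA library for 30 min at room temperature in Tris/NaCl/DTT/glycerol buffer, washed, crosslinked with 0.1% formaldehyde, ligated by proximity, amplified by PCR and sequenced. Dividing each hexamer's read frequency for a factor by its frequency for the tag-only sample gives the binding signal.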

Another assay deals with ETV5 (Homo sapiens, UniProt P41161 1-510). Particulars: protein: recombinant; tags: N-terminal GST; dsDNA, one strand shown. In outline:
as §1

In a further assay the target is HSF1 (Homo sapiens, UniProt Q00613 1-529). As to conditions: protein: recombinant; tags: N-terminal GST; chain copies: 3; dsDNA, one strand shown. Put shortly:
as §1

The target of a further assay is T2, SPIC (Homo sapiens, UniProt Q8N5J4 1-248).
T2 sequence: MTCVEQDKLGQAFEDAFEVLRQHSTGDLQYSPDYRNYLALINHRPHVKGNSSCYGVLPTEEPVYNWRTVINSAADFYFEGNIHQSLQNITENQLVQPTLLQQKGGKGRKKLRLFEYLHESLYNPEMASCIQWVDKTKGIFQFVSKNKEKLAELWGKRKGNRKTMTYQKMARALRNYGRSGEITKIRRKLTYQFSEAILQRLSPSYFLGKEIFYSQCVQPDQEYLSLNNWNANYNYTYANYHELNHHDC
As to conditions: protein: recombinant; tags: N-terminal GST; dsDNA, one strand shown. Put shortly: as §1

The target in another assay is ELF4 (Homo sapiens, UniProt Q99607 1-663). As to conditions: protein: recombinant; tags: N-terminal GST; dsDNA, one strand shown. Put shortly: as §1
Sequence of ELF4 (Q99607 whole entry): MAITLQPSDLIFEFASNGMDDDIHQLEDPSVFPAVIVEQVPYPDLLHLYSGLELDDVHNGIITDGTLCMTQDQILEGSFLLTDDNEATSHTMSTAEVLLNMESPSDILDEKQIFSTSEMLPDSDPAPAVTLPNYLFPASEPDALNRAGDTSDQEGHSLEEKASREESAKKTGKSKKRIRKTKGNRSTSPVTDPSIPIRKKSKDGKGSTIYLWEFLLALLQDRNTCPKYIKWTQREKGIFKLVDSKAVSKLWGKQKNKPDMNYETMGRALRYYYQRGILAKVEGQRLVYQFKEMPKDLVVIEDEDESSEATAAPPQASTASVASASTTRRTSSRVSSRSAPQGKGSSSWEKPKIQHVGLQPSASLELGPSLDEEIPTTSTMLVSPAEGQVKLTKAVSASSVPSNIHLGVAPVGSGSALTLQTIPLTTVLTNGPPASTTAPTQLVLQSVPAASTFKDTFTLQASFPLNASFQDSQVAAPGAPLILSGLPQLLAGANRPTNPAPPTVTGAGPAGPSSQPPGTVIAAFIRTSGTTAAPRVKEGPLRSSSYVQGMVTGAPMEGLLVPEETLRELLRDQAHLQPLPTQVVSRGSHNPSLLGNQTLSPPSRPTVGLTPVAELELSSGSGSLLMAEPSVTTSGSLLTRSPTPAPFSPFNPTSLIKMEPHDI
For a further assay, the target named is T3, ELK4 (Homo sapiens, UniProt P28324-2 1-405).
T3 sequence: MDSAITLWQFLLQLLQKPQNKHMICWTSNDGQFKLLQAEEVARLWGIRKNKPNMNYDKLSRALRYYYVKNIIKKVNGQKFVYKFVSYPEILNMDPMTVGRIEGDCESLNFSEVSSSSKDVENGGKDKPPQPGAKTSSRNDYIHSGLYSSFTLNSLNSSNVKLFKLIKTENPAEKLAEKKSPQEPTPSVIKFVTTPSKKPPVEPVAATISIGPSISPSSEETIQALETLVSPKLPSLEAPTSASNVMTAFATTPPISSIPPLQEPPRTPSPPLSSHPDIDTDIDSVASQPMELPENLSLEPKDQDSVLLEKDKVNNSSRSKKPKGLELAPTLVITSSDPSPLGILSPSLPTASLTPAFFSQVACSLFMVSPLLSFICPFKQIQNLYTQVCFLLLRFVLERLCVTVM
Particulars: protein: recombinant; tags: N-terminal GST; dsDNA, one strand shown. In outline: as §1

In the next assay the target is T4, ETV2 (Homo sapiens, UniProt O00321 1-342).
T4 sequence: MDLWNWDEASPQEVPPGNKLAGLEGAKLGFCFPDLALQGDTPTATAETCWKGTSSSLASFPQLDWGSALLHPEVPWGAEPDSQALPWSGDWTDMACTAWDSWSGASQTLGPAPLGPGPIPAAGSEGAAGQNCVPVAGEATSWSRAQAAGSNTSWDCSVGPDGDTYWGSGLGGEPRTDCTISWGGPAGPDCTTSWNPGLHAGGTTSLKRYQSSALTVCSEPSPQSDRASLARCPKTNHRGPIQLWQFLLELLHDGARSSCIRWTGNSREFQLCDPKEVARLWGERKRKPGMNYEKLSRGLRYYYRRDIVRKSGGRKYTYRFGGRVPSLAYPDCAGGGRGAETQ
Particulars: protein: recombinant; tags: N-terminal GST; dsDNA, one strand shown. Put shortly:
as §1

The target in the next assay is T5, ELF3 (Homo sapiens, UniProt P78545 1-371).
T5 sequence: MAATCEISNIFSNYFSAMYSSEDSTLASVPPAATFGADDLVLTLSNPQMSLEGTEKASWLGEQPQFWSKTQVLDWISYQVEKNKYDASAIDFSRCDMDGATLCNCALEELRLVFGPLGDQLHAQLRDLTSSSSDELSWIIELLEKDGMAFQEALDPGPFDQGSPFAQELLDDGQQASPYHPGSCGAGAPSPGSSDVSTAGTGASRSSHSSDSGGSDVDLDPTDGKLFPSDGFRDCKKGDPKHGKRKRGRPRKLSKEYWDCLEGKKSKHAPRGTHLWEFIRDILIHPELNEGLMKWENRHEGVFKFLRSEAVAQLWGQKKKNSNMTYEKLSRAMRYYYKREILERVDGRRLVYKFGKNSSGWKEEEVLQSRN
As to conditions: protein: recombinant; tags: N-terminal GST; dsDNA, one strand shown. Put shortly: as §1

The target in a further assay is CRX (Homo sapiens, UniProt O43186 1-299). As to conditions: protein: recombinant; tags: N-terminal GST; dsDNA, one strand shown. In outline:
as §1

The target in the next assay is ETV1 (Homo sapiens, UniProt P50549 1-477). Particulars: protein: recombinant; tags: N-terminal GST; dsDNA, one strand shown. Put shortly:
as §1

Another assay concerns the target T6, ERF (Homo sapiens, UniProt P50548 1-548).
T6 sequence: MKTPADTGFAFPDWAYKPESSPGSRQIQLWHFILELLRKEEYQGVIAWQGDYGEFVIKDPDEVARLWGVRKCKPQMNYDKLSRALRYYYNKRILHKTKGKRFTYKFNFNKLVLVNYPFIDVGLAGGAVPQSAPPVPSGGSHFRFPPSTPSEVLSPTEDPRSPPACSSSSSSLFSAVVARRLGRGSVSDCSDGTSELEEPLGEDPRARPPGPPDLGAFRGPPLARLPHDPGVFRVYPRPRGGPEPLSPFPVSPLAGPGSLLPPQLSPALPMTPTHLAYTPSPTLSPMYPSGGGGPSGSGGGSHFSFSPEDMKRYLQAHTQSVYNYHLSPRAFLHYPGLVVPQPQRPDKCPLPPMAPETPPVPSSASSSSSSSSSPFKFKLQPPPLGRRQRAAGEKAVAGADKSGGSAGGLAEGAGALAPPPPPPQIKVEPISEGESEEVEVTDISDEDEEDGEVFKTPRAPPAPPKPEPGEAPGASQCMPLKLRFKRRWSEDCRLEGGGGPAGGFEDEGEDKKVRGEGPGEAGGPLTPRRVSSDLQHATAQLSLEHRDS
Particulars: protein: recombinant; tags: N-terminal GST; dsDNA, one strand shown. Put shortly: as §1

Another assay has as its target T7, ETV3L (Homo sapiens, UniProt Q6ZN32 1-361).
T7 sequence: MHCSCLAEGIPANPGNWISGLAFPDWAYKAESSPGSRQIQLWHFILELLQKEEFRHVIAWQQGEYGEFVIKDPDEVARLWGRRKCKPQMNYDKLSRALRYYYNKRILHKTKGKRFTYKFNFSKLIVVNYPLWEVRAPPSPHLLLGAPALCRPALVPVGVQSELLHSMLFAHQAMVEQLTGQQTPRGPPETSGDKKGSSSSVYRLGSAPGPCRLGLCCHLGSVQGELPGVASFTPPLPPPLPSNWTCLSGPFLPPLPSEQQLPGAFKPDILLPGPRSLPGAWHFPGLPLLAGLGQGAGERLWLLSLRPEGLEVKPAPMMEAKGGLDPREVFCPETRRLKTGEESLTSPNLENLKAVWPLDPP
Particulars: protein: recombinant; tags: N-terminal GST; dsDNA, one strand shown. Put shortly: as §1

Another assay addresses T8, ETS2 (Homo sapiens, UniProt P15036 1-469).
T8 sequence: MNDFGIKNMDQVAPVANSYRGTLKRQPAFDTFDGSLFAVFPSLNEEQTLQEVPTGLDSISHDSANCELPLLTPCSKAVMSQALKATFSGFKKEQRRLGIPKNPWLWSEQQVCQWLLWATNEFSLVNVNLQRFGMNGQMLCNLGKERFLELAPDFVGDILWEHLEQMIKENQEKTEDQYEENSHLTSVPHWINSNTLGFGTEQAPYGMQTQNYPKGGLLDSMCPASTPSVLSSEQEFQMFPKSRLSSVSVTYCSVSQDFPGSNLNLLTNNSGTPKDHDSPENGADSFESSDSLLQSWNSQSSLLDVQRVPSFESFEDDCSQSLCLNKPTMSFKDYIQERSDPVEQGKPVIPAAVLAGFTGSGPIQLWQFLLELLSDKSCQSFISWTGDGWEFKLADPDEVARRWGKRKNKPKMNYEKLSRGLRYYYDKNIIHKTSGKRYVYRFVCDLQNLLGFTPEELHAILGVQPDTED
Particulars: protein: recombinant; tags: N-terminal GST; dsDNA, one strand shown. Put shortly: as §1

A further assay concerns the target T9, SPDEF (Homo sapiens, UniProt O95238 1-335).
T9 sequence: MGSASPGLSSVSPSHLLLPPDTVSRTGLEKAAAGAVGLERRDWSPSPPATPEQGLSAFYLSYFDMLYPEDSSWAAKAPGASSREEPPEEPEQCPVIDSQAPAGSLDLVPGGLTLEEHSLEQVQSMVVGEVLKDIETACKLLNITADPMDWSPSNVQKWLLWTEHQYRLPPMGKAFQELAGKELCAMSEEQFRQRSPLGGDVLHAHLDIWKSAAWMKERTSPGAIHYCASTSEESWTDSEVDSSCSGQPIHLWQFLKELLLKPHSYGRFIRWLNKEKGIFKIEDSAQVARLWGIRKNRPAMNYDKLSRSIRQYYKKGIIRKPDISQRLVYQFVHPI
Particulars: protein: recombinant; tags: N-terminal GST; dsDNA, one strand shown. Put shortly: as §1

In a further assay the target is T10, ETV7 (Homo sapiens, UniProt Q9Y603 1-341).
T10 sequence: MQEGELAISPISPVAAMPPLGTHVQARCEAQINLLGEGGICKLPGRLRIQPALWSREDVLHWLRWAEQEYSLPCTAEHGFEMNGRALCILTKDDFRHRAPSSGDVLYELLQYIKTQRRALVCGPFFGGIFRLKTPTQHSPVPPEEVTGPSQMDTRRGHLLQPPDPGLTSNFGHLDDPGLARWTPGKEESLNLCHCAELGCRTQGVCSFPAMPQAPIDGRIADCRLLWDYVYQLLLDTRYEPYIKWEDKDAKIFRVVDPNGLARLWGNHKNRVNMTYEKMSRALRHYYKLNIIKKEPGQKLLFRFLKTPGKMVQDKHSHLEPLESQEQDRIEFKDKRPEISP
As to conditions: protein: recombinant; tags: N-terminal GST; dsDNA, one strand shown. Put shortly:
as §1

In the next assay the target is T11, ELF5 (Homo sapiens, UniProt Q9UKW6-2 1-255).
T11 sequence: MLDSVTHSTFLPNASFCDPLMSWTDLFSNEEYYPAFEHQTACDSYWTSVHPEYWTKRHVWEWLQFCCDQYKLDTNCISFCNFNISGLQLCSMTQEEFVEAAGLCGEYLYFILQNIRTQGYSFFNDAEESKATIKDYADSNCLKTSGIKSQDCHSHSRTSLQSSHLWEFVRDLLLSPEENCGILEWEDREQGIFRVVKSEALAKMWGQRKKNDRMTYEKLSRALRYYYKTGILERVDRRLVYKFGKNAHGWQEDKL
As to conditions: protein: recombinant; tags: N-terminal GST; dsDNA, one strand shown. Put shortly:
as §1

A further assay deals with T12, ETV3 (Homo sapiens, UniProt P41162-2 1-143).
T12 sequence: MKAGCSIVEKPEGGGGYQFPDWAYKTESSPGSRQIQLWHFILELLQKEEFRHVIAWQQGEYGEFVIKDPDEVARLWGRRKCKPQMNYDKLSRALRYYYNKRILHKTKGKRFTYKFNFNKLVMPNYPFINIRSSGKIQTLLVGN
Particulars: protein: recombinant; tags: N-terminal GST; dsDNA, one strand shown. In outline: as §1

The next assay deals with ETV6 (Homo sapiens, UniProt P41212 1-452). Particulars: protein: recombinant; tags: N-terminal GST; dsDNA, one strand shown. In outline: as §1
Sequence of ETV6 (P41212 whole entry): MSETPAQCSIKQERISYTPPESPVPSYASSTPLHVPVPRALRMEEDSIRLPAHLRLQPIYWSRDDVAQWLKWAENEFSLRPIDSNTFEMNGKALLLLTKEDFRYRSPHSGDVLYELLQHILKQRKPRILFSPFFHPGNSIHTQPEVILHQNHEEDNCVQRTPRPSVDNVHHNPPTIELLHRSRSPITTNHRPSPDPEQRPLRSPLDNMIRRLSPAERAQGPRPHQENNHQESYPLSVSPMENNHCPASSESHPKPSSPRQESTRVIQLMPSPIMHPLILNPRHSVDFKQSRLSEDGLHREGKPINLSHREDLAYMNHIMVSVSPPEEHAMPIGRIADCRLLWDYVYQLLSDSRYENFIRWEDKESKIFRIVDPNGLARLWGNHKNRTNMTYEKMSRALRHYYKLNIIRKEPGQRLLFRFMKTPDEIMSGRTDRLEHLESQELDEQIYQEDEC

Sequence of CRX (O43186 whole entry): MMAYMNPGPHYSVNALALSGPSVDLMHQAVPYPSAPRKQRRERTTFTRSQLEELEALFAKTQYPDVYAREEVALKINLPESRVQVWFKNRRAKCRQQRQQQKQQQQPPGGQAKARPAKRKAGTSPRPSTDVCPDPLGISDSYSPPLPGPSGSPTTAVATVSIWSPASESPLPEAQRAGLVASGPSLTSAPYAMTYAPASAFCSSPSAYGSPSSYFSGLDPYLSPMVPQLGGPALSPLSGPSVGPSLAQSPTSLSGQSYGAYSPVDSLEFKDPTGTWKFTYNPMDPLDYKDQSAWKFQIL
Sequence of HSF1 (Q00613 whole entry): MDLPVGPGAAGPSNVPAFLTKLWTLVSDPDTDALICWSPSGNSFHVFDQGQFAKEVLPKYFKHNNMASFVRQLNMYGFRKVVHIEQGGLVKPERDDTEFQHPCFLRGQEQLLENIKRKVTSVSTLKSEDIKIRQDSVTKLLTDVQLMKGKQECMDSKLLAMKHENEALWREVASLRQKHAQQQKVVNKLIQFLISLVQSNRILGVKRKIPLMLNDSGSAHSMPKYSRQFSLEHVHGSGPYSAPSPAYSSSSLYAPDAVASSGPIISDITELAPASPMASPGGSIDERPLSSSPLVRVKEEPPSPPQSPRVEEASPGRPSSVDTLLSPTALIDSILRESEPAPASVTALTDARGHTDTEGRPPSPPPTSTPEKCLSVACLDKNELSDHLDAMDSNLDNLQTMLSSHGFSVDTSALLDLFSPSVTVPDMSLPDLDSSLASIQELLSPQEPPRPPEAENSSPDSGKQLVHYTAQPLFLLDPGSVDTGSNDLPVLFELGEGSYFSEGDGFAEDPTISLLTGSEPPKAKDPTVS
Sequence of ETV5 (P41161 whole entry): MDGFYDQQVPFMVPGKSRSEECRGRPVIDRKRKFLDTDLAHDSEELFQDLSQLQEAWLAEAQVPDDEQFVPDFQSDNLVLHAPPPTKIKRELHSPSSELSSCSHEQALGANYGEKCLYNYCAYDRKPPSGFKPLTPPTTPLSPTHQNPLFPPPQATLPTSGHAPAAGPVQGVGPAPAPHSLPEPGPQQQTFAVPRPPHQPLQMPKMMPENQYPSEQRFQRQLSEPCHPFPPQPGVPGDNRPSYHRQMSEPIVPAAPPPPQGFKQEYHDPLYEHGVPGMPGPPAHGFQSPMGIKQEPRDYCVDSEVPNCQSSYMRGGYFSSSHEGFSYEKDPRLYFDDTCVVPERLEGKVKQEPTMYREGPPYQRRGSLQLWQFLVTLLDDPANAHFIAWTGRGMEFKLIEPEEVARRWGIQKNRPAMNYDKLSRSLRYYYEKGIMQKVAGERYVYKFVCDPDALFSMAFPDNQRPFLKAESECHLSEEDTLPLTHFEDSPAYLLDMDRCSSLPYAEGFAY
Sequence of ETV1 (P50549 whole entry): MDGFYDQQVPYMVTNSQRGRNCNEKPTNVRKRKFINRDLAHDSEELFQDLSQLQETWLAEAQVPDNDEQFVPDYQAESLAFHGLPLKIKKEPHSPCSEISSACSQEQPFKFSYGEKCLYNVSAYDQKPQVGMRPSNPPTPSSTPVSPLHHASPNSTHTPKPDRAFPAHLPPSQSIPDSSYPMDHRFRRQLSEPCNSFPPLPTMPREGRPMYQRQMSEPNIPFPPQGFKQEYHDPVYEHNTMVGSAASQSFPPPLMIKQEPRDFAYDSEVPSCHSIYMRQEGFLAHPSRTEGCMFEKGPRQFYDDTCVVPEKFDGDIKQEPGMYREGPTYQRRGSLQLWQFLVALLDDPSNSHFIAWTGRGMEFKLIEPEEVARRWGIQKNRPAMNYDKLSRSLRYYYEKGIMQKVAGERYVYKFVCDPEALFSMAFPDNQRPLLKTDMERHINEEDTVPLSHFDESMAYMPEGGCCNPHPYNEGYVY

On to AAGCCT, for which the binding signal in the assay with FEV was 1.2 fold enrichment (6-mer frequency, TF over GST control); with ETV5, 1.21 fold enrichment (6-mer frequency, TF over GST control); in the assay with HSF1 it was 1.5 fold enrichment (6-mer frequency, TF over GST control); with SPIC, 1.26 fold enrichment (6-mer frequency, TF over GST control); in the assay with ELF4, 1.24 fold enrichment (6-mer frequency, TF over GST control); with ELK4, 1.14 fold enrichment (6-mer frequency, TF over GST control). Besides, the binding signal with ETV2 is 1.19 fold enrichment (6-mer frequency, TF over GST control); with ELF3 it was 1.18 fold enrichment (6-mer frequency, TF over GST control); in the assay with CRX it was 1.97 fold enrichment (6-mer frequency, TF over GST control); in the assay with ETV1 it was 1.18 fold enrichment (6-mer frequency, TF over GST control); with ERF it was 1.17 fold enrichment (6-mer frequency, TF over GST control); with ETV3L it was 1.23 fold enrichment (6-mer frequency, TF over GST control). Further, the binding signal with ETS2 was 1.22 fold enrichment (6-mer frequency, TF over GST control); with SPDEF, 1.02 fold enrichment (6-mer frequency, TF over GST control); with ETV7, 1.3 fold enrichment (6-mer frequency, TF over GST control); with ELF5, 1.2 fold enrichment (6-mer frequency, TF over GST control); with ETV3, 1.3 fold enrichment (6-mer frequency, TF over GST control); with ETV6, 1.23 fold enrichment (6-mer frequency, TF over GST control).
